# Measured values taken from ChEMBL document CHEMBL3988442, “University of Dundee, Small-Polar-MMV Screening Library” (2021).
# Among all 69,000 compounds or so, about 1,000 (1.4%) showed an effect of 50% or more. This excerpt belongs to a sample that is enriched for strong results.
# Test system: Leishmania donovani
# Assay: Leishmania intramacrophage assay
# Format: functional, organism-based
# Parameters: scale not given: in the data most compounds retested in dose-response had high values
structure (smiles),measurement,setting,value
CCC[C@H]1CN(S(C)(=O)=O)C[C@@H]1NC(=O)CCCn1ccnc1,Percent Effect,"30.3 µM, […]",-3.317%
CC(C)CCN(C)C(=O)c1cc(CN2CCC(O)CC2)on1,Percent Effect,"30.3 µM, […]",25.01%
O=C(CS(=O)(=O)Cc1nnnn1C1CC1)NCC1CC1,Percent Effect,"30.3 µM, […]",7.259%
Cc1ccc2cccc(C(=O)NCC3CCN(C(C)C)C3)c2n1 (centres undefined),Percent Effect,"30.3 µM, […]",6.487%
Cc1cccc(CN2CCC3(CCN(c4ccccn4)C3)C2=O)c1.O=C(O)C(F)(F)F (centres undefined),Percent Effect,"30 µM, 30.03 µM",41.53%
CC1=N[C@@]2(CC[C@@H]3CN(Cc4ccccc4F)C[C@@H]32)C(=O)N1CC1CC1.O=C(O)C(F)(F)F,Percent Effect,"30 µM, 30.03 µM",16.75%
CN1CCN(C)c2cc(NC(=O)c3cc[nH]n3)ccc2C1,Percent Effect,"30.3 µM, […]",24.5%
COc1ccc(OC)c(C2CCN(C(=O)CCc3n[nH]c(N)n3)C2)c1 (centres undefined),Percent Effect,"30.3 µM, […]",25.04%
CNC(=O)NC(=O)CCSCc1cc(F)cc2cccnc12,Percent Effect,"30.3 µM, […]",2.728%
NC(=O)CCSCc1cc(Br)cc2cccnc12,Percent Effect,"30.3 µM, […]",18.7%
NC(=O)NC(=O)CCSCc1cc(F)cc2cccnc12,Percent Effect,"30.3 µM, […]",50.58%
CC(C)CN1C[C@H]2CCN(C(=O)NC3CCCC3)CC[C@H]2S1(=O)=O,Percent Effect,"30.3 µM, […]",5.795%
Cc1noc(CCCC(=O)N2CCNC(=O)C2)n1,Percent Effect,"30.3 µM, […]",12.24%
COCC(=O)NCc1cc(=O)n2c(n1)CN(C)CCC2.O=C(O)C(F)(F)F,Percent Effect,"30.3 µM, […]",39.76%
COCCN1CCCn2c(nc(CNC(=O)COC)cc2=O)C1.O=C(O)C(F)(F)F,Percent Effect,"30.3 µM, […]",69.63%
COCC(=O)NCc1cc(=O)n2c(n1)CN(Cc1ccsc1)CCC2,Percent Effect,"30 µM, 30.03 µM",13.56%
COCC(=O)NCc1cc(=O)n2c(n1)CN(CC1CC1)CCC2.O=C(O)C(F)(F)F,Percent Effect,"30.3 µM, […]",0.4082%
COCC(=O)NCc1cc(=O)n2c(n1)CN(Cc1ccncc1)CCC2,Percent Effect,"30.3 µM, […]",55.54%
COCC(=O)NCc1cc(=O)n2c(n1)CN(Cc1ccoc1)CCC2,Percent Effect,"30.3 µM, […]",10.68%
COc1ccccc1CNC(=O)c1[nH]ncc1Cl,Percent Effect,"30.3 µM, […]",-12.27%
COc1ccc(CNC[C@@]2(COc3cccnc3)C[C@@H](O)[C@@H](O)C2)cc1.Cl,Percent Effect,"30.3 µM, […]",14.18%
Cc1nc2ccnn2c(C)c1CCC(=O)N1CCN2CCCCC2C1 (centres undefined),Percent Effect,30 µM,11.28%
O=C(C1CCCCC1)N1CCCC([C@@H]2C[C@H](C(F)F)n3ncnc3N2)C1 (some centres undefined),Percent Effect,"30.3 µM, […]",0.241%
Cc1nc(N(C)CCCc2nccn2C)c2c(C)nn(C)c2n1,Percent Effect,"30.3 µM, […]",1.733%
Cc1ccc(CN2CC[C@H]3[C@H](CC(Cn4cccn4)N3C)C2)s1.O=C(O)C(F)(F)F.O=C(O)C(F)(F)F.O=C(O)C(F)(F)F (some centres undefined),Percent Effect,"30.3 µM, […]",-11.42%
CN1CC[C@H](N(Cc2ccccc2)Cc2ccccc2)C[C@H](O)C1,Percent Effect,"30.3 µM, […]",94.14%
CN1CC[C@H](N(Cc2ccccc2)CC2CC2)C[C@H](O)C1,Percent Effect,"30.3 µM, […]",31.47%
CN1CC[C@H](N(C)Cc2ccccc2)C[C@H](O)C1,Percent Effect,"30.3 µM, […]",20.46%
CC(C)Sc1ncccc1C(=O)NCc1ccc(O)cc1,Percent Effect,30 µM,14.96%
CCCS(=O)(=O)NCC(O)c1c(Cl)cccc1Cl (centres undefined),Percent Effect,"30.3 µM, […]",7.191%
CCN(CC)S(=O)(=O)NCC(O)c1c(Cl)cccc1Cl (centres undefined),Percent Effect,"30.3 µM, […]",62.85%
CCN(C)S(=O)(=O)NCC(O)c1c(Cl)cccc1Cl (centres undefined),Percent Effect,"30.3 µM, […]",41.58%
CCCc1nc(CN2CCCC2Cn2cccn2)cs1 (centres undefined),Percent Effect,"30.3 µM, […]",31.37%
CN(C)C(=O)CC1CC2(CCN(CC3CC3)CC2)c2cc(F)ccc21.O=C(O)C(F)(F)F (centres undefined),Percent Effect,"30 µM, 30.03 µM",16.14%
CCC(=O)N1CCC2(CC1)CC(CC(=O)N(C)C)c1ccc(F)cc12 (centres undefined),Percent Effect,"30.3 µM, […]",35.94%
CCN1CCC2(CC1)CC(CC(=O)N(C)C)c1ccc(F)cc12 (centres undefined),Percent Effect,"30.3 µM, […]",64.47%
CC(=O)Nc1ccc(CNCC(O)c2ccccc2)cc1 (centres undefined),Percent Effect,"30.3 µM, […]",-2.839%
CCOc1ccc(CNCC(O)c2ccccc2)cc1Cl.Cl (centres undefined),Percent Effect,"30.3 µM, […]",14.87%
CCc1ccc(CNC(=O)NC2CCCc3c2cnn3CCO)s1 (centres undefined),Percent Effect,"30.3 µM, […]",21.53%
O=C(Cc1ccccn1)N1CCCC(c2nccn2CC2CCC2)C1 (centres undefined),Percent Effect,"30.3 µM, […]",-1.281%
CCOc1ccccc1OC1CCN(Cc2ccn(C)c(=O)c2)CC1,Percent Effect,30 µM,5.552%
CCCS(=O)(=O)N1CCC(NC(=O)c2cc3ccccc3s2)CC1,Percent Effect,"30.3 µM, […]",22.53%
CC(C)N1CCC2(C=C(C(=O)N(C)C)c3ccccc32)CC1.O=C(O)C(F)(F)F,Percent Effect,"30.3 µM, […]",-11.73%
CCN1CCC2(C=C(C(=O)N(C)C)c3ccccc32)CC1.O=C(O)C(F)(F)F,Percent Effect,"30.3 µM, […]",51.51%
CC(C)CN1CCC2(C=C(C(=O)N(C)C)c3ccccc32)CC1.O=C(O)C(F)(F)F,Percent Effect,"30.3 µM, […]",41.74%
CCC(=O)N1CCC2(C=C(C(=O)N(C)C)c3ccccc32)CC1,Percent Effect,"30.3 µM, […]",92.12%
CN1CCC2(C=C(C(=O)N(C)C)c3ccccc32)CC1,Percent Effect,"30.3 µM, […]",38.98%
CCC(=O)N1CCC2(C=C(C(=O)N3CCCC3)c3ccccc32)CC1,Percent Effect,"30.3 µM, […]",11.1%
CC(C)Cc1cc(CNc2nc(-c3cccnc3)nc3c2CNC3)no1,Percent Effect,"30.3 µM, […]",9.598%
O=C(c1cccnc1)N1CCN(CC2CC2)c2ncccc2C1,Percent Effect,"30.3 µM, […]",14.27%
O=C(c1ccoc1)N1CC[C@@H]2O[C@@H](COCc3ccccn3)CC[C@@H]21,Percent Effect,"30.3 µM, […]",-30.2%
O=C(N1CCOCC1)N1CC[C@H]2[C@@H]1CCC(=O)N2c1ccccc1,Percent Effect,"30.3 µM, […]",31.55%
O=C(O)C(F)(F)F.O=C(c1ccnnc1)N1CCN2C[C@H](Oc3cccc(F)c3)C[C@H]2C1,Percent Effect,"30 µM, 30.03 µM",5.462%
Cc1ccsc1CNCCCOc1ccccn1,Percent Effect,"30.3 µM, […]",-17.78%
COCCN1CC[C@H]2CN(Cc3ccc(C)s3)C[C@@H]2C1=O.O=C(O)C(F)(F)F,Percent Effect,"30.3 µM, […]",-9.099%
CN(CCCNC(=O)C1CCCN(C(N)=O)C1)S(C)(=O)=O (centres undefined),Percent Effect,"30.3 µM, […]",4.871%
CC(C)NC(=O)N1CCC(c2nnc3n2CCNC3)CC1,Percent Effect,"30.3 µM, […]",-10%
Cc1nccn1Cc1nnc(C2CCN(c3ccncc3F)CC2)n1C,Percent Effect,"30.3 µM, […]",4.988%
CCOc1ccc(CN(C)C(=O)c2nc(N3CCCC3)ncc2Cl)cc1,Percent Effect,"30.3 µM, […]",58.99%
O=C(C1CCCO1)N1CCC2(CC1)COCCN(Cc1ccncc1)C2.O=C(O)C(F)(F)F.O=C(O)C(F)(F)F (centres undefined),Percent Effect,"30.3 µM, […]",14.9%
Cc1ccc(-c2cc(CNc3ncnc4c3CCNCC4)no2)cc1,Percent Effect,"30.3 µM, […]",97.6%
CC(C)Nc1nc2c(cc1C(=O)NCC1CC1)CCNCC2.O=C(O)C(F)(F)F.O=C(O)C(F)(F)F,Percent Effect,"30 µM, 30.03 µM",30.72%
CCS(=O)(=O)CCNC1CCN(c2nc3ccc(Cl)cc3s2)CC1,Percent Effect,"30.3 µM, […]",66.16%
Cc1noc([C@@]23CCO[C@@H]2CCN(S(=O)(=O)c2cccnc2)C3)n1,Percent Effect,"30.3 µM, […]",57.7%
NC(=O)CN1CCC(OCc2ccc(Cl)c(Cl)c2)CC1,Percent Effect,"30.3 µM, […]",39.98%
CO[C@H]1[C@@H]2CC[C@H]1CN(c1nc(C)nc3sccc13)C2,Percent Effect,"30.3 µM, […]",56.76%
COc1c(CNCc2ccccc2-n2ccnc2)c(C)nn1C,Percent Effect,"30.3 µM, […]",-14%
C[C@H](NC(=O)c1cnc(-c2ccccc2)nc1O)C(N)=O,Percent Effect,"30.3 µM, […]",12.89%
CC(C)c1nc(C(=O)N2C[C@H]3CC[C@@H]2CN(C2CCOCC2)C3)cs1,Percent Effect,"30.3 µM, […]",12.76%
CC(=O)c1cccc(OCCCC(=O)N(C)Cc2cnn(C)c2)c1,Percent Effect,"30.3 µM, […]",-2.967%
O=C(NC1CCOCC1)c1cccc(C2CCCNC2)c1 (centres undefined),Percent Effect,"30.3 µM, […]",-13.02%
Cc1noc(C)c1CN1CCOCC12CCN(c1ncccn1)CC2.O=C(O)C(F)(F)F,Percent Effect,"30.3 µM, […]",49.21%
O=C(c1ccoc1)N1CCCCC1c1nc[nH]n1 (centres undefined),Percent Effect,"30.3 µM, […]",24.92%
Cc1nc(N(C)C)nc(-c2cccc(-c3ccn(CCCF)n3)c2)c1C,Percent Effect,"30.3 µM, […]",-3.93%
O=C(O)C(F)(F)F.O=C(O)C(F)(F)F.c1ccc(O[C@H]2CO[C@@]3(CCN(Cc4ccc5c(c4)OCO5)C3)C2)nc1,Percent Effect,"30.3 µM, […]",57%
CCC(C)NC(=O)NCc1cc2n(n1)CCCN(C1CCCCC1)C2 (centres undefined),Percent Effect,"30.3 µM, […]",50.3%
Cc1ccc(C(=O)NCCS(=O)(=O)N2CCSCC2)o1,Percent Effect,"30.3 µM, […]",-11.12%
CCOCCN1CCN(CC(=O)NC2(C#N)CCCC2)CC1CC (centres undefined),Percent Effect,"30.3 µM, […]",4.261%
O=C(c1nc(N2CCCC2)ncc1Cl)N1CCN(Cc2ccsc2)CC1,Percent Effect,"30.3 µM, […]",1.991%
CC(C)(C)CCS(=O)(=O)NCCc1csc(N2CCCC2)n1,Percent Effect,"30.3 µM, […]",30.66%
Cc1cc(C)n(-c2cncc(N3CCC(C(=O)N(C)C)CC3)n2)n1,Percent Effect,"30.3 µM, […]",-6.574%
COc1ccc(F)cc1-c1ccccc1CC1(C(=O)O)CCOCC1,Percent Effect,"30.3 µM, […]",-18.67%
Cc1ccc(C(=O)N2Cc3c(CN(C)C)nn(C)c3C2)cc1C.O=C(O)C(F)(F)F,Percent Effect,"30.3 µM, […]",35.58%
COC(C)(C)CC(C)NCc1cc(-c2ccco2)on1 (centres undefined),Percent Effect,"30.3 µM, […]",-19.81%
COc1ccc(N(c2ccccc2)c2ccc(C(=O)O)s2)cc1,Percent Effect,"30.3 µM, […]",6.692%
N#Cc1cccc(C(=O)N2C[C@H]3CC[C@@H]2CN(C(=O)C2CCC2)C3)c1,Percent Effect,"30.3 µM, […]",15.5%
Cc1ccc(S(=O)(=O)N2CCN(CCC#N)CC2)s1,Percent Effect,"30.3 µM, […]",34.19%
Cc1cc(CC(C)Nc2ncnc3cccc(F)c23)[nH]n1 (centres undefined),Percent Effect,"30.3 µM, […]",6.483%
CCOc1ccc(NC(=O)c2cnc(N3CCCC3)nc2C)cc1,Percent Effect,"30 µM, 30.03 µM",16.9%
CN(C)CCN1CC[C@@H]2[C@@H]1CCN2C(=O)c1cccc(Cl)c1,Percent Effect,"30.3 µM, […]",54.02%
CC(O)CN1CCN(C(=O)c2ccc3c(c2)COC3)CC1 (centres undefined),Percent Effect,"30 µM, 30.03 µM",9.428%
CCO[C@@H]1CO[C@@]2(CCCN(C(=O)c3ccc(OC)c(F)c3)C2)C1,Percent Effect,"30 µM, 30.03 µM",6.334%
c1nc(CCNc2nc(C3CC3)nc3c2CCNCC3)c[nH]1,Percent Effect,"30.3 µM, […]",9.64%
CNc1nc(C(=O)N2C[C@H]3CC[C@@H]2CN(S(C)(=O)=O)C3)cs1,Percent Effect,"30.3 µM, […]",50.94%
